Screening results from PubChem BioAssay.
TIM10 inh: TIM10 yeast growth inhibition; S. cerevisiae TIM10 strain growth, BacTiter-Glo luminescence, 24 h; inhibition, % at 10 µM; 330,000 compounds, 1.4% hits; AID 463195;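 active = inhibition of 40% or more at the single tested concentration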;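 note: wild-type TIM10 isogenic control strain grown at permissive 25 °C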
tim10-1 inh: inhibits growth of tim10-1 mutant yeast. inhibition, % at 20 µM. S. cerevisiae tim10-1 ts strain growth, BacTiter-Glo, 24 h. 330,000 compounds, 2.2% hits;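 active = inhibition of at least 40%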;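 note: mutant grown at 25 °C; 0% = DMSO wells with yeast and 100% = wells holding no yeast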
tim23-1 inh: inhibits growth of tim23-1 mutant yeast; S. cerevisiae tim23-1 growth, BacTiter-Glo luminescence, 24 h; inhibition, % at 20 µM; 330,000 compounds, 1.3% hits; AID 463212;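 active = growth inhibition of the mutant yeast at or above 50%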;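 note: temperature-sensitive mutant grown at 25 °C; plate controls were DMSO-treated mutant yeast for no effect and medium wells lacking yeast for full effect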
SKKanGAS inh: blocks kanamycin growth of S. pyogenes SKKanGAS strain. BacTiter-Glo, 6 h. inhibition, % at 7.5 µM. 300,000 compounds, 1.3% hits;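 active = mean replicate score, as percent of positive control median, at least 50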;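 note: strain carries kanamycin resistance gene driven by streptokinase promoter and grows in 40 µg/ml kanamycin; loss of luminescence reflects streptokinase promoter inhibition or plain growth inhibition; 0% = median of DMSO wells and 100% = positive control at its reference dose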
PfHsp90 set2: inhibits growth of yeast expressing Plasmodium falciparum Hsp90; S. cerevisiae expressing PfHsp90, BacTiter-Glo ATP, 48 h; yeast lacking PDR1 and PDR3 efflux regulators; AID 504621; inhibition, % at 9.4 µM; 310,000 compounds, 0.32% hits;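 active = every replicate shows inhibition above about 80%, whatever the replicate mean, limit read from the data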;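 note: 0% = DMSO neutral controls and 100% = 20 µM radicicol positive controls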
EBI2 block: antagonists of human EBI2 receptor; P32249; EBI2 beta-arrestin recruitment, luminescence, 7a,25-OHC stimulated; inhibition, % at 5 µM; 360,000 compounds, 0.81% hits; in the data active = inhibition above about 38%;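 note: enzyme fragment complementation signal reports receptor beta-arrestin coupling in cells; 0% = agonist plus DMSO wells and 100% = wells without agonist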
Target sequence (P32249 whole entry, looked up, the tested form may be a part): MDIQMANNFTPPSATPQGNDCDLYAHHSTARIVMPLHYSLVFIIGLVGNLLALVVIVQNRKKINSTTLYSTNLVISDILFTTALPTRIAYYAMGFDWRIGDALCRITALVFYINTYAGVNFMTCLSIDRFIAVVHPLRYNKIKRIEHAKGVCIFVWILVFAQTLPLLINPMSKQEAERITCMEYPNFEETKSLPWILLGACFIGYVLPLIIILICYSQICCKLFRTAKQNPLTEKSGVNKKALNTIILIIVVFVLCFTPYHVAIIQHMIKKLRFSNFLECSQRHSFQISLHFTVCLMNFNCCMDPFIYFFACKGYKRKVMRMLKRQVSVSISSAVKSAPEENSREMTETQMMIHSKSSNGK
tim10 confirm: TIM10 yeast growth inhibition, confirmed; S. cerevisiae tim10 strain growth, BacTiter-Glo luminescence, 24 h; 4,600 compounds, 63% hits; inhibition, % at 10 µM; AID 463215; shares compounds with TIM10 inh;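 active = inhibition of yeast growth at or above a set limit in either of two replicates at 10 µM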;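 note: this counterscreen used the strain with wild-type TIM10; 0% = yeast with DMSO and 100% = medium wells lacking yeast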
An asterisk follows results filed as active; nt = no result given. A selection: hits, their analogues and other compounds. The true share with any hit is near 4.7%.

SMILES	TIM10 inh	tim10-1 inh	tim23-1 inh	SKKanGAS inh	PfHsp90 set2	EBI2 block	tim10 confirm
CO/N=C/c1ccc(N2CCN(C(=O)c3ccc(F)cc3)CC2)c([N+](=O)[O-])c1	26	34	43	8	1	-2	nt
CC(=O)Oc1oc(-c2ccccc2)nc1C=Nc1ccc(N(C)C)cc1	45*	29	47	0	-3	6	22
CCCc1cc(=O)oc2cc(C)cc(OC(C)C(=O)NCCCn3ccnc3)c12 (configuration not stated)	2	12	1	-1	6	-18	nt
CC(NC(=S)Nc1ccc(OC(F)F)c(Cl)c1)C(C)(C)C (configuration not stated)	51*	38	30	27	13	-2	38*
CC1CC(C)CN(C(=O)COC(=O)c2ccc([N+](=O)[O-])o2)C1 (configuration not stated)	25	21	22	nt	-34	-11	nt
CCCCCCn1cnc2c(oc3nc4c(cc32)CCCC4)c1=O	43*	9	11	-15	0	4	-2
O=C(N/N=C/c1cc([N+](=O)[O-])ccc1O)NC12CC3CC(CC(C3)C1)C2	43*	35	34	7	13	16	31
CCn1c(-c2cc(-c3ccc(C)cc3)nc3ccccc23)n[nH]c1=S	42*	33	49	-10	-26	2	41*
COc1ccc(-c2[nH]ncc2CN2CCCC(C(=O)c3cccc(OC)c3)C2)cc1 (configuration not stated)	-18	-1	10	0	21	-4	nt
COC(=O)Cc1ccc(OC2(C)CCN(Cc3ccccc3OC(F)F)C2)cc1 (configuration not stated)	nt	nt	nt	nt	nt	-5	nt
Cc1ccc2nc(Cl)c3nnnn3c2c1	55*	-74	14	-1	107*	-28	71*
O=C(O)/C=C/C(=O)Nc1ccc(OC(F)F)cc1	2	-7	7	-4	-11	-13	nt
Fc1ccccc1NC(=S)N1CCOCC1	-4	-3	1	7	24	0	nt
CCCn1c(O)c(/C=C2\C=NN=C2c2ccccc2)sc1=S	42*	39	8	3	nt	-46	24
COc1ccc(-c2csc(NC(=O)CSCc3c(C)noc3C)n2)c(OC)c1	83*	11	18	29	2	16	-9
CC(NC(=O)c1ccc(NC(=O)CC2SC(N3CCCC3)=NC2=O)cc1)c1ccc(F)cc1 (configuration not stated)	4	8	6	nt	1	-5	nt
Cc1ccc(CS(=O)Cc2ccc(C(=O)N3CCN(C4CCCCC4)CC3)o2)cc1 (configuration not stated)	1	-16	-1	1	7	2	nt
Cc1ccc(C)c(NC(=O)CN(C)C(=O)c2cc(C3CC3)nn2-c2ccccc2)c1	-9	-13	14	nt	7	4	nt
C=C1CCC2[C@](C)(CO)[C@H](O)CC[C@@]2(C)[C@@H]1/C=C/C1=CCOC1=O (some centres not stated)	4	7	16	-2	-9	-2	nt
O=C(c1ccc([N+](=O)[O-])o1)N1CCN(Cc2ccccc2)CC1	43*	33	40	13	-12	-5	38*
CC1CC(C)(C)NC(=S)N1CCCC(=O)Nc1ccc(Cl)cc1 (configuration not stated)	13	26	-11	-1	36	0	nt
O=C(C1CCCN(S(=O)(=O)c2ccc(Cl)cc2)C1)N(Cc1cccs1)C1CC1 (configuration not stated)	43*	36	37	6	8	22	-4
CCOC(=O)C1=C(C)N=c2s/c(=C/c3ccccc3)c(=O)n2C1c1ccc(OC)c(OC)c1 (configuration not stated)	-12	-3	13	6	-18	8	nt
CC1CCc2c(C(=O)Nc3nccs3)csc2C1 (configuration not stated)	43*	34	43	-9	-36	-15	43*
CCN(Cc1ccccc1)C(c1ccc(C)cc1)c1nnnn1C(C)(C)C (configuration not stated)	12	29	24	40	-21	20	nt
SMILES	TIM10 inh	tim10-1 inh	tim23-1 inh	SKKanGAS inh	PfHsp90 set2	EBI2 block	tim10 confirm
O=C(/C=C/c1cccc([N+](=O)[O-])c1)N1CCN(c2ccc(F)cc2)CC1	15	13	13	-7	-15	18	nt
COc1cc(NC(=O)Cn2cnc(S(=O)(=O)N3CCc4ccccc43)c2)cc(OC)c1OC	-1	2	-2	-3	2	-3	nt
COC(=O)CC(NC(=S)NC(=O)c1ccccc1)c1ccc(Br)cc1 (configuration not stated)	40*	26	34	11	-16	8	37*
Cc1ccc2nc(-c3ccc4c(c3)NC(=O)CO4)cn2c1	46*	20	35	-3	-11	4	45*
COc1ccc(C(=O)N2CCCC(Nc3ccc(F)cc3)C2)cc1F (configuration not stated)	-4	-14	-3	-5	5	2	nt
O=C(CNc1ccc2ccccc2c1)N/N=C/c1ccc(OC(=O)/C=C/c2ccco2)cc1	41*	29	10	7	-22	21	36*
O=C(Nc1ccc2nn(-c3ccccc3)nc2c1)c1ccco1	54*	22	30	7	26	12	51*
CCCN(C(=O)COC(=O)CNC(=O)c1ccc2ccccc2c1)c1c(N)n(Cc2ccccc2)c(=O)[nH]c1=O	8	13	18	-3	6	-5	nt
CC(C)(C)c1nc(NC(=O)Nc2ccccc2)sc1Br	49*	35	2	68*	0	33	49*
COc1ccc(-c2cc3ccccc3n2CC(O)Cn2nc(C)cc2C)cc1 (configuration not stated)	41*	32	35	9	-10	4	35*
CCN(C[C@H]1N[C@@](C)(C(=O)OC)[C@H]2C(=O)N(Cc3ccccc3)C(=O)[C@@H]12)S(=O)(=O)c1ccc(C(C)(C)C)cc1	90*	21	18	nt	10	2	11
CCc1nc(N2CCN(C(C)=O)CC2)c2c3c(sc2n1)CC(C(C)(C)C)CC3 (configuration not stated)	2	16	35	7	-91	15	nt
CC(C)c1nc2ccccn2c1NC1CCCCC1	4	11	6	-5	34	3	nt
COc1ccc(C(=O)N2CCN(Cc3ccccc3)CC2)cc1[N+](=O)[O-]	-5	2	12	16	0	30	nt
COc1ccc(CC(=O)Nc2cc(S(=O)(=O)N3CCOCC3)ccc2N2CCOCC2)cc1OC	nt	nt	nt	nt	9	-1	nt
CCCCOC(=O)c1ccc(NC(=O)c2ccoc2C)cc1	41*	34	27	3	5	8	2
Cc1c(C(=O)NCc2cccnc2)oc2ccc(S(=O)(=O)N3CCCCCC3)cc12	43*	21	26	9	nt	5	21
COc1cc([N+](=O)[O-])cc(/C=N/NC(=O)c2ccc(NC(=O)c3ccc(C)cc3)cc2)c1O	-3	-5	-15	13	9	-8	nt
CN(c1ccccc1)S(=O)(=O)c1ccc(NC(=O)c2ccco2)cc1	28	33	44	2	0	-1	nt
CCC(C)NC(=O)c1cc2cc3ccc(OC)cc3nc2s1 (configuration not stated)	46*	27	37	-4	14	-3	25
Cc1ccc(NC(=O)C/C(N)=N/OC(=O)Nc2cccc(C)c2)cc1	42*	40	16	nt	-8	4	28
